The full list was thinned out, with hits kept by preference.
Casp1 inh – caspase-1 (human) inhibition, allosteric or competitive. P29466. Caspase-1 enzyme, Ac-WEHD-AFC fluorogenic rate. Potency, µM (top dose mostly 57.5 µM), for inactives: top-dose activity change, negative = inhibition, usual class: inhibitors. actives 0.03% (n = 75,000);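 further: plate controls were vehicle for no effect and no substrate for full effect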
Caspase-7 inhib – caspase-7 (human) inhibition, allosteric or competitive; P55210; AID 889; actives 0.02% (n = 75,000); recombinant caspase-7, Ac-DEVD-AFC fluorescence rate; Potency, µM (top dose mostly 57.5 µM), for inactives: at the top dose activity change, negative = inhibition, actives largely listed as inhibitors; active means well fitted inhibition curve with a large enough effect in the main read-out, with a control signal flat, not every such curve was filed as active; inconclusive means small, poorly fitted or top-dose-only effect, or a change in a side signal; further: % of control where 0% means no effect
USP2a inh – USP2a (human) protease inhibition | Potency, µM (top dose mostly 38.3 µM), without a hit: at the top dose activity change, negative = inhibition, actives largely listed as inhibitors | AID 927 | O75604 | actives 0.1% (n = 60,000) | USP2a enzymatic assay, qHTS inhibition; further: nearly all actives have a fitted effect of over 60% in size
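Coupled readout: USP2-cleaved Ub-PLA2 (20nM final) turns over NBD C6-HPC (20uM final), Ex 460nm/Em 535nm after 2.5 h, time-zero read flagging artifacts. Enzyme (20nM final, pH 8.0 Tris) given 30 min RT with compound first; NEM defines full inhibition.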
Ub-GFP proteasome – ubiquitin-GFP accumulation via proteasome inhibition. Potency, µM (doses to about 45.9 µM), inactives show top-dose activation (GFP accumulation), actives largely listed as activators. Ubiquitin-GFP reporter cells, proteasome inhibition, GFP fluorescence; response scale: untreated = 0%, 10 µM MG-132 = 100%. 67,000 tested, under 10 active; active means well fitted activation curve with a large enough effect, not every such curve was filed as active; inconclusive means small, poorly fitted or top-dose-only effect, or another doubt; inactive means no such curve, though single readings can be large or run the other way
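Proteasome blockade was scored as a rise in GFP-expressing U2OS cells carrying a ubiquitin(G76V)-GFP construct, imaged after 4 hr compound treatment at 37 °C across a 46 uM–2.9 nM series.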
15-hLO inh – 15-hLO (ALOX15) enzyme inhibition. P16050. purified 15hLO-1, xylenol orange hydroperoxide absorbance. Potency, µM (titrated, usually from 57.1 µM), for inactives: at the top dose activity change, negative = inhibition, usual class: inhibitors. actives 1.4% (n = 74,000). AID 887; further: on the % scale 0 is the no-effect control and ±100 the full control effect; nearly all actives have a fitted effect of over 55% in size
Target sequence (P16050 whole entry, looked up): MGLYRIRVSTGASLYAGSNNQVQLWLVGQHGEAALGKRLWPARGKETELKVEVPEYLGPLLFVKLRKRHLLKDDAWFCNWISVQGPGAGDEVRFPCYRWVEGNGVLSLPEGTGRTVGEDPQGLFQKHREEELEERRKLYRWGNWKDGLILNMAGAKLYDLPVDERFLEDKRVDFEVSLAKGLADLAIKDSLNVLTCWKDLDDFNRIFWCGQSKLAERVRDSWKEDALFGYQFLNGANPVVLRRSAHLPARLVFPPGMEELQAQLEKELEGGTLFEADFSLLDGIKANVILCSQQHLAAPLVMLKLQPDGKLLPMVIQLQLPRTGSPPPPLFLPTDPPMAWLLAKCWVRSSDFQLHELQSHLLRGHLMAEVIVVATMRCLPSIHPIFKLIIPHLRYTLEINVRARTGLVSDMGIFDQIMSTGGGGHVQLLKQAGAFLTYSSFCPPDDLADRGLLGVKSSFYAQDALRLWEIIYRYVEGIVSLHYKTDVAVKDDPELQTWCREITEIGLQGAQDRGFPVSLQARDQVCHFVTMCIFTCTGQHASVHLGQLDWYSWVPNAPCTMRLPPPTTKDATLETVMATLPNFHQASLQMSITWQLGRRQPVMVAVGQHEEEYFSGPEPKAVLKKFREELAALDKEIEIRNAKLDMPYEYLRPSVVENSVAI
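Inhibition is scored from a chromogenic endpoint. After 15 min enzyme-compound contact, arachidonic acid (50 uM final) reacts 6 min with 40 nM 15hLO-1 at room temperature, then Fe-XO reagent is added for 30 min and absorbance ratio recorded.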
ALOX15B inhib – blocks human 15-lipoxygenase 2 activity | purified 15hLO-2, xylenol orange hydroperoxide absorbance | Potency, µM (top dose mostly 57.1 µM), for the others: top-dose activity change, negative = inhibition, most hits filed as inhibitors | actives 0.56% (n = 110,000); further: on the % scale 0 is the no-effect control and ±100 the full control effect; nearly all actives have a fitted effect of over 60% in size
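Screening format was qHTS against 50 nM purified 15hLO-2 in Hepes pH 7.5 with detergent. Activity follows hydroperoxide formation from 45 uM arachidonic acid, measured as 573:405 nm absorbance ratio of the ferric-xylenol orange complex.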
* hit, by the source's call; ? = inconclusive; · = no result shown; [ ] = another dose, or the depositor's remark. Unless noted, the call rests on the fitted dose curve; in most records, active means well fitted curve in the direction sought with a large enough effect; inconclusive means small, poorly fitted or top-dose-only effect, or another doubt; inactive means no such curve, though single readings can be large; an effect the other way counts as inactive or inconclusive. Potency means the concentration at half of the fitted maximal effect.

SMILES	Casp1 inh	Caspase-7 inhib	USP2a inh	Ub-GFP proteasome	15-hLO inh	ALOX15B inhib
CN(C(=O)c1ccccc1C(=O)O)C1CC(C)(C)NC(C)(C)C1	-2%	1%	·	-7%	?	·
Nc1c(S(=O)(=O)c2cccc(Cl)c2)c2nc3ccccc3nc2n1/N=C/c1ccc(O)c(O)c1	-3%	-10%	?	1%	16µM*	?
NS(=O)(=O)c1cc2c(cc1Cl)=NC(CCC(=O)O)=NS=2(=O)O	-1%[11.5 µM]	-1%[11.5 µM]	·	-2%[9.17 µM]	9%[11.4 µM]	-3%[11.4 µM]
O=C(Cn1sc2ccccc2c1=O)NC12CC3CC(CC(C3)C1)C2	·	·	·	·	·	0.79µM*
CC(Oc1ccc(Cl)cc1Cl)C(=O)Nc1ccncc1 (configuration not stated)	0%	0%	9%	-4%	0%	8%
CN(C)CCCO[C@H]1[C@H]([C@H](O)CO)O[C@H]2OC(C)(C)O[C@@H]21	0%	0%	-4%	3%	9%	-5%
NC(=O)C/C=C\CC(N)=O	2%[11.5 µM]	3%[11.5 µM]	·	-1%[9.17 µM]	11%[11.4 µM]	-2%[11.4 µM]
Cc1ccccc1Nc1nnc(SCC(=O)NC(=O)NCc2ccco2)s1	-1%	-15%	17%	-4%	16µM*	-12%
COc1ccc(C(=O)N2CCC3(CCCN(C(=O)NC(C)C)C3)CC2)cc1	0%	1%	10µM*	-10%	-17%	12%
S=c1[nH]nc(-c2cc(-c3ccco3)[nH]n2)n1-c1ccccc1	·	·	·	·	·	-7%
O=C(O)[C@H]1CCCC[C@@H]1C(=O)Nc1nc2ccccc2[nH]1	-1%[11.5 µM]	1%[11.5 µM]	·	-1%[9.17 µM]	6%[11.4 µM]	0%[11.4 µM]
O=C1NCCCc2c1oc1ccc(O)cc21	-1%	0%	-4%	1%	2%	?
CC(C)[C@@H]1NC(=O)[C@H](CCCCN)NC(=O)[C@H](Cc2c[nH]c3ccccc23)NC(=O)[C@H](Cc2ccc(O)cc2)NC(=O)[C@H](C)N(C)C(=O)[C@H](Cc2ccccc2)NC1=O	2%	2%	10%	2%	-8%	14%
COc1cc(Sc2ccc(C)cc2)c(OC)cc1N	-2%	-3%	5%	-10%	?	10µM*
O=C(Nc1cccc(F)c1)N1CCCC2(CCN(C(=O)c3ccco3)CC2)C1	-3%	-1%	37%	-7%	0.32µM*	27%
CC[C@@H](CS(=O)(=O)O)[N+](=O)[O-]	-5%[11.5 µM]	0%[11.5 µM]	·	-2%[9.17 µM]	14%[11.4 µM]	-5%[11.4 µM]
Cc1c(C(=O)NC(=S)Nc2ccc(NC(=O)c3cccs3)cc2)oc2ccccc12	·	·	·	·	·	7.9µM*
Cc1nc(N)c(C#N)c(-c2ccccc2)c1C	0%	-1%	-3%	-6%	-3%	-5%
O=c1[nH]c(=O)n([C@H]2C[C@H](O)[C@H](CO)O2)cc1/C=C\Br	-2%	2%	3%	-2%	6%	2%
CC(=O)Nc1nc2n(n1)C(c1ccc(F)cc1)C=C(c1ccccc1)N2 (configuration not stated)	·	?	34%	4%	?	-14%
O=C(O)c1ccc(CO)o1	-4%	-1%	·	·	-3%	-12%
Cc1nc2sccn2c1P(c1c(C)nc2sccn12)c1c(C)nc2sccn12	-1%	-1%	4%	2%	-27%	25µM*
Clc1ccccc1OCc1nc(-c2ccc(Br)o2)no1	·	·	·	·	·	-16%
O=C1C[C@H]2OCC=C3CN4CC[C@@]5(C(=O)O)[C@H](N1)[C@H]2[C@H]3C[C@H]45	-4%[11.5 µM]	0%[11.5 µM]	·	-5%[9.17 µM]	10%[11.4 µM]	-3%[11.4 µM]
Cc1nc(Nc2ccccc2)c2nc(-c3ccccc3)n(CCN3CCOCC3)c2n1	-1%	-1%	·	9%	20µM*	36%
SMILES	Casp1 inh	Caspase-7 inhib	USP2a inh	Ub-GFP proteasome	15-hLO inh	ALOX15B inhib
O=C(NCCSc1c[nH]c2ccccc12)c1ccc(Br)o1	-5%	-1%	·	7%	25µM*	·
C/C(CC/C(C)=N/O)=N/O	1%[11.5 µM]	0%[11.5 µM]	·	-1%[9.17 µM]	8%[11.4 µM]	-6%[11.4 µM]
Cc1nc(NCc2ccccc2)c2nc(-c3ccccc3)n(CCN3CCCCC3)c2n1	-2%	-2%	·	3%	20µM*	36%
CCCC(=O)N(c1ccc2oc(=O)sc2c1)S(=O)(=O)c1cccs1	0%	0%	31%	4%	16µM*	-10%
COc1cccc(C(=O)NCC(c2cccnc2)N2CCN(c3ccccc3OC)CC2)c1 (configuration not stated)	-9%	-6%	·	5%	13µM*	·
CC(=O)OC(C(=O)c1ccccc1)c1ccccc1 (configuration not stated)	1%	-1%	·	·	-2%	-6%

From PubChem BioAssay
